Measurements published in the supplement of paper PMC11219838.
A number with no mark means an inactive call.

How the values were obtained:
Details in all cases: 60 µM; 5 days; temperature: 20 °C
[1] = tested on: Meloidogyne hapla J2; assay: proportion of mobile M. hapla J2 relative to DMSO control (fraction of DMSO control); higher = more viable, less nematicidal, active = 0.7 or less
How it was run: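 Sealed 96-well plates, each well holding around 25 M. hapla J2 in distilled water with compound pinned to 60 µM final (0.6% v/v DMSO), were shaken at 200 rpm for 5 days at 20 °C. Then 2 µL of 1 M NaOH was added to each well. Microscope-scored mobility was normalised to the mean of DMSO-only wells from the same plate. Eight such wells were on each plate, and the two biological replicates were averaged.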

[2] = tested on: Caenorhabditis elegans dauer (daf-2(e1370)); assay: proportion of mobile C. elegans dauer larvae relative to DMSO control (fraction of DMSO control); higher = more viable, less nematicidal, active = 0.63 or less; extreme values may be limits of the assay
How it was run: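 The proportion of mobile worms, relative to DMSO wells, was scored by dissection microscope and averaged over two biological replicates. Worms were C. elegans dauers, about 20 per well in liquid NGM in 96-well plates, generated from synchronized larvae on MYOB plates with E. coli OP50 at 25 °C for 48 h. They were treated with compound pinned to 60 µM final (0.6% v/v DMSO) and kept in sealed plates shaken at 200 rpm for 5 days at 20 °C.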

[3] = tested on: Ditylenchus dipsaci; assay: proportion of mobile D. dipsaci (mixed stage) relative to DMSO control (fraction of DMSO control); higher = more viable, less nematicidal, active = 0.86 or less; extreme values may be limits of the assay
How it was run: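 Mobility, expressed relative to DMSO controls, is the mean of two biological replicates. The test organisms were D. dipsaci grown on pea plants in Gamborg B-5 agar and extracted into water by filter funnel, with about 20 added per well of a 96-well plate in distilled water. Compound was pinned to 60 µM final (0.6% v/v DMSO), plates were sealed and shaken at 200 rpm for 5 days at 20 °C, and mobile worms were scored under a microscope once 2 µL 1 M NaOH had been added.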

SMILES | proportion of mobile M. hapla J2 [1] | proportion of mobile C. elegans dauer larvae [2] | proportion of mobile D. dipsaci [3]
O=C(c1ccccc1-c1nc(-c2ccc(Cl)cc2)no1)N1CCCCC1 | 0.941 | 1 | 1
COc1ccc(Cl)cc1-c1nc(-c2ccccc2C)no1 | 0.852 | 1 | 1
COc1ccc(-c2nnc(SCC(=O)Nc3ccccc3C(C)C)o2)cc1 | 0.877 | 1 | 1
CCOc1nc(-c2ccc(C)cc2)ccc1-c1noc(CC)n1 | 0.667 (active) | 1 | 1
Cc1ccc(-c2nc(-c3ccccc3)no2)cc1 | 1.04 | 1 | 1
CCCc1ccc(-c2nc(-c3cccnc3)no2)cc1 | 1.08 | 0.926 | 0.562 (active)
COc1ccc(OCc2nc(-c3cccc(Br)c3)no2)cc1 | 1 | 1 | 1
Clc1cccc(-c2nc(-c3ccncc3)no2)c1 | 0.634 (active) | 1 | 1
CCC(=O)Nc1ccccc1-c1nc(-c2ccncc2)no1 | 0.938 | 1 | 1
CCOc1nc(-c2ccc(C)cc2)ccc1-c1noc(-c2ccncc2)n1 | 0.901 | 1 | 1
COc1ccccc1OCc1nc(-c2ccccc2)no1 | 0.973 | 1 | 1
CCCCC(=O)Nc1ccccc1-c1nc(-c2ccncc2)no1 | 1.06 | 1 | 1
c1ccc(COc2cccc(-c3nc(-c4ccccn4)no3)c2)cc1 | 1.03 | 1 | 1
Cc1cccc(-c2nc(-c3ccc4c(c3)OCO4)no2)c1 | 1.01 | 1 | 1
COc1ccccc1CC(=O)Nc1ccc(-c2noc(-c3ccccc3C)n2)cc1 | 0.743 | 1 | 1
c1ccc(COc2cccc(-c3nc(-c4ccncc4)no3)c2)cc1 | 0.915 | 1 | 1
COc1cccc(NC(=O)CSc2nnc(-c3ccc(C)cc3)o2)c1 | 1.04 | 1 | 1

SMILES | proportion of mobile M. hapla J2 [1] | proportion of mobile C. elegans dauer larvae [2] | proportion of mobile D. dipsaci [3]
O=C(CSc1nnc(-c2ccc(Cl)cc2)o1)Nc1ccccc1C(F)(F)F | 0.752 | 1 | 1
Cc1nc(CSc2nnc(-c3ccccc3)o2)cs1 | 0.282 (active) | 1 | 1
Ic1ccc(-c2nc(-c3cccnc3)no2)cc1 | 1.02 | 1 | 1
CCCOc1ccc(-c2nc(-c3cccnc3)no2)cc1 | 0.945 | 1 | 1
Fc1ccc(-c2noc(COc3cccc(Cl)c3)n2)cc1 | 0.908 | 1 | 1
Cc1cc(Cl)ccc1OCc1nc(-c2ccccc2)no1 | 1.02 | 1 | 1
COc1ccccc1-c1nc(-c2ccc(Cl)cc2Cl)no1 | 1 | 1 | 1
COc1cccc(-c2nnc(SCC(=O)Nc3ccccc3)o2)c1 | 1.03 | 1 | 1
COc1ccc(-c2noc(COc3ccc(Br)cc3)n2)cc1 | 1 | 1 | 1
Cc1ccc(-c2noc(-c3ccc(C)cc3Cl)n2)cc1 | 0.893 | 1 | 1
Cc1cc(C)cc(-c2nc(-c3ccc(Cl)cc3)no2)c1 | 0.938 | 1 | 1
CCc1ccc(OCc2nc(-c3cccc(OC)c3)no2)cc1 | 0.74 | 1 | 1
Cc1cc(NC(=O)CSc2nnc(-c3ccccc3Cl)o2)no1 | 0.915 | 1 | 1
COc1nc(-c2ccc(Cl)cc2)ccc1-c1noc(-c2ccncc2)n1 | 0.921 | 1 | 1
COc1ccc(-c2nnc(SCC(=O)Nc3ccc(Br)cc3C)o2)cc1 | 0.929 | 1 | 0.667 (active)
Cc1c(C(=O)CSc2nnc(-c3ccccc3)o2)c2ccccc2n1C | 0.957 | 1 | 1
Cc1cccc(NC(=O)CSc2nnc(-c3ccncc3)o2)c1C | 1.02 | 1 | 1
